Measurements reported in ChEMBL document CHEMBL4296182, “CO-ADD screening of NIH NCI Diversity Set V”.
For part of these data: Potency and affinity values are given separately.

Legend:
Staphylococcus aureus = experiment: Antibacterial activity against Staphylococcus aureus MRSA ATCC 43300 (CO-ADD:GP_020); MIC in CAMBH media using NBS plates, by Resazurin F(560/590); assay type: functional; settings: Concentration 20 uM, ASSAY_TEST Inhibition of Bacterial Growth, detection method Resazurin, Fluorescence (ex560/em590), MEDIA CAMHB, plate type 384well, CORNING #3640, time 18 hr
Acinetobacter baumannii = experiment: Antibacterial activity against Acinetobacter baumannii ATCC 19606 (CO-ADD:GN_034); MIC in CAMBH media using NBS plates, by Resazurin F(560/590); assay type: functional; settings: Concentration 20 uM, ASSAY_TEST Inhibition of Bacterial Growth, detection method Resazurin, Fluorescence (ex560/em590), MEDIA CAMHB, plate type 384well, CORNING #3640, time 18 hr
Escherichia coli = experiment: Antibacterial activity against Escherichia coli ATCC 25922 (CO-ADD:GN_001); MIC in CAMBH media using NBS plates, by Resazurin F(560/590); assay type: functional; settings: Concentration 20 uM, ASSAY_TEST Inhibition of Bacterial Growth, detection method Resazurin, Fluorescence (ex560/em590), MEDIA CAMHB, plate type 384well, CORNING #3640, time 18 hr
Klebsiella pneumoniae = settings: Concentration 20 uM; ASSAY_TEST Inhibition of Bacterial Growth; detection method Absorption (OD600); MEDIA CAMHB; plate type 384well; NBS; CORNING #3640; time 18 hr
Candida albicans = settings: 20 µM
Cryptococcus neoformans = settings: Concentration 20 uM; ASSAY_TEST Inhibition of Fungal Growth; detection method Resazurin; Absorption (OD600-OD570); plate type 384well; NBS; CORNING #3640

Structure (SMILES) | Inhibition (Staphylococcus aureus) | Inhibition (Acinetobacter baumannii) | Inhibition (Escherichia coli) | Inhibition (Klebsiella pneumoniae) | Inhibition (Candida albicans) | Inhibition (Cryptococcus neoformans)
Cc1cc2c(cc1C)N(C(=O)CCl)CC(=O)N2 | -15.91% | -11.28% | 5.03% | 7.32% | 2.46% | -7.55%
O[C@@H](c1cc(-c2ccc(C(F)(F)F)cc2)nc(C(F)(F)F)c1)[C@H]1CCCCN1 | 4.92% | 7.22% | 8.91% | 19.18% | 3.72% | -3.44%
O=[N+]([O-])c1ccc(/C=C\c2ccncc2)cc1 | -4.43% | 17.7% | -9.25% | 16.94% | 3.43% | -1.17%
N=C(N)n1c(N)nc2ccccc2c1=O | -3.84% | 11.96% | 12.39% | 5.57% | 0.23% | -13.19%
COC(=O)c1cc(C)c(C)cc1NC1OC(CO)C(O)C1O (configuration not stated) | -3.53% | 7.51% | -12.77% | 12.31% | 6.05% | -3.92%
C=CCC(CC)C(=O)NC(=O)N1CCCc2ccccc21 (configuration not stated) | -2.1% | 11.89% | -1.31% | 11.1% | 4.92% | -1.85%
CCOC(=O)N1CCN(Cc2c(O)ccc3ccccc23)CC1 | 1.46% | -8.59% | 8.73% | 12.37% | 3.24% | -5.96%
Oc1ccc(Cc2ccc(Cl)cc2)c(O)c1 | 10.37% | -6.86% | 10.87% | 7.26% | -0.85% | -7.42%
NC(=O)/C(=C\c1ccncc1)c1cccc2ccccc12 | 3.23% | -18.71% | 6.96% | 13.72% | -4.11% | -6.45%
CCOC(=O)c1nn(-c2ccccc2)cc1O | -14.3% | -10.69% | -0.72% | -1.36% | 0.93% | -2.21%
CC(=O)Nc1nc(C)c(CCC2OCCO2)c(O)n1 | 4.85% | 12.66% | -15.79% | 16.29% | 5.32% | 22%
COc1ccc([N+](=O)[O-])cc1NC(=O)N(C)Cc1ccco1 | 9.28% | 17.46% | 6.67% | 14.11% | -1.23% | -10.86%
S=C(SCc1cc(Cl)cc2c1OCOC2)N1CCSCC1 | 8.1% | -7.54% | 10.68% | 22.79% | 13.5% | 0.8%
O=C(Cn1nnc(N2CCCCC2)n1)N/N=C/c1ccccc1O | 17.81% | 3.41% | 7.77% | 2.1% | -0.19% | -9.12%
COc1cc(NC(C)=O)c2ncccc2c1NC(C)=O | 3.21% | 8.89% | -13.22% | 18.39% | 5.47% | 12.48%
CC(C)c1nc2c(=O)n(C)c(=O)n(C)c2[nH]1 | 10.47% | -19.52% | 12.69% | -1.01% | -1.8% | -13.14%
O=S(=O)(Oc1ccc(Cl)cc1)c1cccc2cccnc12 | 11.37% | -12.19% | 8.94% | 7.96% | -1.21% | -3.12%
CCCc1cc(=O)oc2c3c(c4c(c12)OC(C)(C)C=C4)OC(C)[C@H](C)[C@@H]3O (some centres not stated) | 12.64% | -5.36% | 11.63% | 20.98% | 7.97% | -3.22%
O=C(Nc1cccc([N+](=O)[O-])c1)c1cccc(C(=O)Nc2cccc([N+](=O)[O-])c2)c1 | -2.9% | 3.66% | 1.98% | 5.84% | -0.13% | 37.96%

Structure (SMILES) | Inhibition (Staphylococcus aureus) | Inhibition (Acinetobacter baumannii) | Inhibition (Escherichia coli) | Inhibition (Klebsiella pneumoniae) | Inhibition (Candida albicans) | Inhibition (Cryptococcus neoformans)
Cc1ccc(NC(=S)NC(=O)c2ccccc2)cc1NC(=S)NC(=O)c1ccccc1 | 23.47% | -11.72% | 7.94% | 3.93% | -0.27% | 1.39%
COc1c(C=O)c2c(c(OC)c1OC)-c1ccc(OC)c(=O)cc1[C@@H](NC(C)=O)CC2 | -5.44% | -11.93% | 15.89% | 9.96% | 0.57% | -7.77%
COc1cc(/N=N/c2ccccc2C(=O)O)ccc1O | 46.16% | -0.55% | 0.38% | 12.27% | -1.22% | 3.74%
CCC(C)n1c(C)cc(=O)n1C(C)CC (configuration not stated) | 2.1% | -5.44% | -0.28% | 0.77% | -0.29% | -4.99%
CC(C)CNC(=O)/C=C\C(=O)O | -0.87% | -6.9% | -14.17% | 9.3% | 3.69% | 32.61%
CCOC(=O)Nc1ccc2nc(N3CCCCCC3)sc2c1 | 14.81% | 14.56% | 8.66% | 9.37% | 0.84% | -12.19%
COc1ccc(OCC(O)CN2CCN(c3ccc(Cl)cc3)CC2)cc1 (configuration not stated) | -0.5% | 8.48% | 10.52% | 5.97% | -0.41% | -11.59%
CCOC(=O)c1c(C)oc(C)c(C(=O)OCC)c1=O | 10.05% | 8.54% | -0.85% | 10.69% | 0.83% | -7.36%
NC(=O)Oc1cccc(OC(N)=O)c1 | 9.68% | -13.95% | 4.31% | 5.21% | 2.21% | -9.78%
CN(c1cccnc1)c1[nH]cnc2nncc1-2 | -13.03% | -4.86% | -0.96% | -0.91% | 0.07% | -5.56%
Clc1nc(Oc2ccccc2)nc(-c2cn(-c3ccccc3)c3ccccc23)n1 | 2.81% | 4.85% | 6.07% | 3.03% | -0.88% | -13%
CCOC(=O)N1C/C(=C\c2ccccc2)C(=O)/C(=C/c2ccccc2)C1 | 10.93% | 7.26% | 0.16% | 12.83% | 6.37% | -7.05%
O=C(O)CCC1(c2ccccc2)NC(=O)NC1=O (configuration not stated) | 11.61% | -12.39% | 7.41% | 2.37% | -1.18% | -9.46%
Cn1cnc2ncnn2c1=S | 0.31% | -8.2% | -1.17% | -0.39% | 2.7% | -8.45%
CCCCNc1nc(N)ncc1[N+](=O)[O-] | 5.28% | -8.97% | 14% | 10.57% | 8.4% | -15.62%
C=CCOc1ccnc(-c2ccccc2)n1 | -3.88% | -11.54% | 5% | 9.63% | 1.14% | -7.2%
N[C@H](C(=O)O)[C@H]1ON=C(Cl)[C@@H]1O | 11.62% | -0.47% | 10.43% | 5% | 2.6% | -3.55%
CCCCc1c(C)nc(S)nc1O | 16.17% | -14.45% | 9.4% | 7.26% | 2.04% | -3.51%
